Measurements published in ChEMBL document CHEMBL1961873, “Compounds: GSK PKIS; Assays: Nanosyn kinase panel” (2012).
Values joined by “and” are separate entries in the source; they are usually repeats but may differ in a detail not shown here. Equal values may be shown once.

Experiments:
[1] = target: Calcium/calmodulin-dependent protein kinase type II subunit alpha (Homo sapiens) (UniProt Q9UQM7); details: at 1 µM;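 further: reported value is a mean percent inhibition of CAMK2A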
[2] = target: Calcium/calmodulin-dependent protein kinase type II subunit delta (Homo sapiens) (UniProt Q13557); details: at 0.1 µM
Chain of Calcium/calmodulin-dependent protein kinase type II subunit delta (Homo sapiens) (Q13557 whole entry): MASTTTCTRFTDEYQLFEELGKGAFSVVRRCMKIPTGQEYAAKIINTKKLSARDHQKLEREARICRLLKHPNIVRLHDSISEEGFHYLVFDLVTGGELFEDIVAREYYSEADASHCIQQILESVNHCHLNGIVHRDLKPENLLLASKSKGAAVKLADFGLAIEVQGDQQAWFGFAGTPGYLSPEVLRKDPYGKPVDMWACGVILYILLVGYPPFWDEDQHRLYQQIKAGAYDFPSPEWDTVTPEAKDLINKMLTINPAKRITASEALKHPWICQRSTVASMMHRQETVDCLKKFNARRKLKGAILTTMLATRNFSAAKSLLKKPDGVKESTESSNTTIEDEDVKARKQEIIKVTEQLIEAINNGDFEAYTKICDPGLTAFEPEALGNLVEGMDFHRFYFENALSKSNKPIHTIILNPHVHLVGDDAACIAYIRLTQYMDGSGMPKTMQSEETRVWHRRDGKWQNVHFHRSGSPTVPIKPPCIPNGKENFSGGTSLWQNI

[3] = target: Calcium/calmodulin-dependent protein kinase type II subunit delta (Homo sapiens) (UniProt Q13557); details: at 1 µM
[4] = target: T1, Calcium/calmodulin-dependent protein kinase type IV (Homo sapiens) (UniProt Q16566); details: at 0.1 µM
T1 sequence (whole entry): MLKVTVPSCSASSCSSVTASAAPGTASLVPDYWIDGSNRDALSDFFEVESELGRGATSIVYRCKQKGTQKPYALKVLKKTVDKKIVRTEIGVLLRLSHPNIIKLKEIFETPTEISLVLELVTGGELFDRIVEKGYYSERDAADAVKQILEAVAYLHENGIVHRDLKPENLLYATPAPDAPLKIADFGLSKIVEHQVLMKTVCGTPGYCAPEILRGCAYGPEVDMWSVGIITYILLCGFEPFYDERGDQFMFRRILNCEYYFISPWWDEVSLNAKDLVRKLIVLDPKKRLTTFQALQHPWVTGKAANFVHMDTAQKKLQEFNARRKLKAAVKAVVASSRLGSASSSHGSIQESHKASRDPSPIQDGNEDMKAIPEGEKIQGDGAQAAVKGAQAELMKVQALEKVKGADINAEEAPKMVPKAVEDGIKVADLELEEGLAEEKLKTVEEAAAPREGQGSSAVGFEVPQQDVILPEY

[5] = target: T1, Calcium/calmodulin-dependent protein kinase type IV (Homo sapiens); details: at 1 µM
[6] = target: T2, Serine/threonine-protein kinase Chk1 (Homo sapiens) (UniProt O14757); details: at 0.1 µM
T2 sequence (whole entry): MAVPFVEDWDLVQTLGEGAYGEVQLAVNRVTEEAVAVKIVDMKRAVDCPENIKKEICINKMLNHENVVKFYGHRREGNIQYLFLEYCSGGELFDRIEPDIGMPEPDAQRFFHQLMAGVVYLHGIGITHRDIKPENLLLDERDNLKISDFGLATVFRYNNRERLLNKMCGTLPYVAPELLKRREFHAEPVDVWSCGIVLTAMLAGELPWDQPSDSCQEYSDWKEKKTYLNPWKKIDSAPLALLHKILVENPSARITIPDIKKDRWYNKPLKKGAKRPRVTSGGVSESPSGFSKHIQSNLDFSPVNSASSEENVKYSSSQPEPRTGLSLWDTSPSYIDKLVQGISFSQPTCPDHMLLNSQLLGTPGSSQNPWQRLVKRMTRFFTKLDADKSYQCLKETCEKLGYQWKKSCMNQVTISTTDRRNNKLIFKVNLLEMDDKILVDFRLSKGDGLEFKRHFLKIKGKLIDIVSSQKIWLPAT

[7] = target: T2, Serine/threonine-protein kinase Chk1 (Homo sapiens); details: at 1 µM
[8] = target: Serine/threonine-protein kinase Chk2 (Homo sapiens) (UniProt O96017); details: at 0.1 µM
Chain of Serine/threonine-protein kinase Chk2 (Homo sapiens) (O96017 whole entry): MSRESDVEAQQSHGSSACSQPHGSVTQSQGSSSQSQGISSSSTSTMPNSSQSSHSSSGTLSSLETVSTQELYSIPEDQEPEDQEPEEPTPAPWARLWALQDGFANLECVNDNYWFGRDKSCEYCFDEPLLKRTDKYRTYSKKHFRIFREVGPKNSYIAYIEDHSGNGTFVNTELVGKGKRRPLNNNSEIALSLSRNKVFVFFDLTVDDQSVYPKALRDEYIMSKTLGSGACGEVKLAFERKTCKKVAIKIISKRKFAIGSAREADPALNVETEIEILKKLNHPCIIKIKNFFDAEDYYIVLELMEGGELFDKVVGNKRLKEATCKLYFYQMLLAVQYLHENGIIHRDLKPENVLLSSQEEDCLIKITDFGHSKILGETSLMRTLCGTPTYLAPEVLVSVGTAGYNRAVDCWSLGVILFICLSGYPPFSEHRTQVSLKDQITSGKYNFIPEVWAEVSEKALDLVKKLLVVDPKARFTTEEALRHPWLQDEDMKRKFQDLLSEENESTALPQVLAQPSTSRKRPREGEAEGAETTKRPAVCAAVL

[9] = target: Serine/threonine-protein kinase Chk2 (Homo sapiens) (UniProt O96017); details: at 1 µM
[10] = target: Death-associated protein kinase 1 (Homo sapiens) (UniProt P53355); details: at 0.1 µM;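 further: reported figure is the mean inhibition of DAPK1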
Chain of Death-associated protein kinase 1 (Homo sapiens) (P53355 whole entry, looked up): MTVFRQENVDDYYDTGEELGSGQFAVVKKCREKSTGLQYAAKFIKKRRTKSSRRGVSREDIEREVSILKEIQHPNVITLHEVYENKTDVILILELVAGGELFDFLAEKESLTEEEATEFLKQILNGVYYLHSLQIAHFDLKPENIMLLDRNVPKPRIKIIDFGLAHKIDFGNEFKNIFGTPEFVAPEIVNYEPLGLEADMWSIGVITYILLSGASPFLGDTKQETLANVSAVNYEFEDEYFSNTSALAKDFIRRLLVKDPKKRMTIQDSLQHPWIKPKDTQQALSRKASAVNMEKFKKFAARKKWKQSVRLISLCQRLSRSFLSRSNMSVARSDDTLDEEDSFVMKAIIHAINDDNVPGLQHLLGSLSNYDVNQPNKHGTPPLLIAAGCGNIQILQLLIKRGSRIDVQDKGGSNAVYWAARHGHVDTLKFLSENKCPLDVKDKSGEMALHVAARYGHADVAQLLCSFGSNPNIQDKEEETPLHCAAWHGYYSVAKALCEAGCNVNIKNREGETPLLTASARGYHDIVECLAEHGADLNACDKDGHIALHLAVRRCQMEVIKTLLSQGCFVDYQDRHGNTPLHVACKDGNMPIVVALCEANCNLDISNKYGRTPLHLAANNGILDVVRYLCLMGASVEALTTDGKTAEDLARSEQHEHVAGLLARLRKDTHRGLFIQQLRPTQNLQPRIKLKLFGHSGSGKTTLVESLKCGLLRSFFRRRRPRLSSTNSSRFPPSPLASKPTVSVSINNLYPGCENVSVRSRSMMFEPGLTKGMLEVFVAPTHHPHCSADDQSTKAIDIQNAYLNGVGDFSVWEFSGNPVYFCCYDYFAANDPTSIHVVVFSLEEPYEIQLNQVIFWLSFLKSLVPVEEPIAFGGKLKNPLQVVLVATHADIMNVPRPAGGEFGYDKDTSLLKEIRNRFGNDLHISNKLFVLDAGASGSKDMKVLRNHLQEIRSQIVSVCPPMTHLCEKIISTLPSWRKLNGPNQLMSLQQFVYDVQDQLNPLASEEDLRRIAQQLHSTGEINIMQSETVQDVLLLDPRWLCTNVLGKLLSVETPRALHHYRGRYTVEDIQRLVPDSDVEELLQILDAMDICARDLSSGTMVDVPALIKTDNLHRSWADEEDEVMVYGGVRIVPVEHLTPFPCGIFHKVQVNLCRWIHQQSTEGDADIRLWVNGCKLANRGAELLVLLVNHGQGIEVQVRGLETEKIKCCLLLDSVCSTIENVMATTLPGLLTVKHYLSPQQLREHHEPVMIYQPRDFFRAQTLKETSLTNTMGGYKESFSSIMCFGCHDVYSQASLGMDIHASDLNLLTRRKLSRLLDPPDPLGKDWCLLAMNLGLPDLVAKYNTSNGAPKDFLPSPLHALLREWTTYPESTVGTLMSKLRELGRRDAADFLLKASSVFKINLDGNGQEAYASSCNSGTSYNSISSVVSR

Chain of Calcium/calmodulin-dependent protein kinase type II subunit alpha (Homo sapiens) (Q9UQM7 whole entry): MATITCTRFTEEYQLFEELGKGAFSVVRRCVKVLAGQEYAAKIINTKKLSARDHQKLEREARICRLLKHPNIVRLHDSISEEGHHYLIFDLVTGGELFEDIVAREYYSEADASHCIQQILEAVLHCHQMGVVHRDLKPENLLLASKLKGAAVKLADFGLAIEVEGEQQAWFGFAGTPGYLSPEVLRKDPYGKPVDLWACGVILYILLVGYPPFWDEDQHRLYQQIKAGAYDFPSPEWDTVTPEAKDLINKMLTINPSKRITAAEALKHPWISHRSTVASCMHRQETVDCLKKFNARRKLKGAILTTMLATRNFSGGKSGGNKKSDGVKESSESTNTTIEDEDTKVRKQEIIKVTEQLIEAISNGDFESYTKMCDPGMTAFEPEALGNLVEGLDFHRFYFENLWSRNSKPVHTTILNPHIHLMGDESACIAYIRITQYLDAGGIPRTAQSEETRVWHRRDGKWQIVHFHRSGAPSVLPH

Structure (SMILES) | inhibition [1] | inhibition [2] | inhibition [3] | inhibition [4] | inhibition [5] | inhibition [6] | inhibition [7] | inhibition [8] | inhibition [9] | inhibition [10]
CS(=O)(=O)CCNCc1ccoc1-c1ccc2ncnc(Nc3ccc(OCc4ccccc4)cc3)c2c1 | 0.09% | 0.18% | -0.44% | -0.43% | -1.35% | 0.86% | -2.73% | 1.56% | 8.55% | -0.21%
CC1=C(C(=O)Nc2ccc3[nH]ncc3c2)C(c2ccc(F)cc2)N=C(c2ccc(C(F)(F)F)nc2)N1 (stereo not given) | 2.04% | 0.67% | 3.6% | 0.82% | 1.17% | 0.19% | 3.03% | 1.5% | 2.24% | 0.86%
COC(=O)Nc1nc2ccc(Oc3ccc(NC(=O)Nc4cc(C(F)(F)F)ccc4F)cc3)cc2s1 | 0.75% | 0.25% | 1.63% | 0.98% | 2.48% | -6.7% | 0.48% | -0.62% | -0.04% | -0.48%
N#Cc1cccc(Nc2ncc(-c3ccccc3)o2)c1 | 1.79% | 0.08% | 2.56% | -2.03% | -2.55% | 0.93% | 2.48% | 1.04% | 2.58% | 2.18%
CN1CCC(C(=O)Nc2n[nH]c3nc(-c4ccc(O)cc4)c(Br)cc23)CC1 | 5.88% and 4.76% | 3.23% and 2.76% | 12.3% and 11.1% | -1.13% and 0.82% | -1.76% and 1.46% | 0.73% and 0.68% | 5.31% and 2.46% | 3.5% and 1.61% | 5.98% and 3.76% | 2.41% and 2.49%
COc1ccc(-c2nn3ncccc3c2-c2ccnc(Nc3ccc(F)c(F)c3)n2)cc1 | 4.43% | 3.14% | 7.4% | -3.18% | -4.79% | 3.76% | 8.64% | 6.74% | 7.89% | 4.63%
COC(=O)Nc1nc2cc(Oc3ccc(NC(=O)Nc4ccccc4)cc3)ccc2[nH]1 | 1.94% | 1.6% | 1.54% | -1.32% | -2.54% | -0.71% | 3.92% | 1.94% | 3.46% | 3.21%
CNC(=O)c1sc(-n2cnc3cc(OC)c(OC)cc32)cc1OCc1ccccc1C(F)(F)F | -0.49% | 3.02% | 0.51% | 0.67% | -0.52% | 2.9% | 3.46% | 2.9% | 2.7% | 5.53%
CC(C)c1ccc(-c2cc(-c3c[nH]nc3-c3ccccn3)ccn2)cc1 | -0.49% | -0.8% | 1.63% | 0.73% | 1.62% | -0.13% | 1.92% | 0.27% | 0.77% | 0.1%
COc1cc(Nc2ncc(-c3ccccc3)o2)cc(OC)c1 | 1.52% | 3.94% | 7.34% | -1.03% | -1.65% | 1.69% | 0.7% | 4.6% | 5.38% | 2.51%
CCN1CCC(C(=O)Nc2n[nH]c3nnc(-c4cccc(F)c4F)cc23)CC1 | -1.33% | -0.8% | -0.61% | 0.3% | -1.03% | -2.25% | 0.59% | -0.57% | 0.65% | -0.72%
O=C(O[C@H]1CN[C@H](C#Cc2cc3ncnc(Nc4ccc5c(cnn5Cc5ccccc5)c4)c3s2)C1)N1CCOCC1 | -1.88% | 0.73% | 0.8% | 0.67% | -0.25% | 0.36% | -0.07% | -1.25% | 0.86% | -0.35%
Nc1nccc(-c2c(-c3ccc(F)cc3)ncn2C2CCNCC2)n1 | -5.1% and -1.06% | -3.9% and -0.18% | 1.49% and 0.43% | 0% and 0.8% | -2.13% and 0% | -2.55% and 0.68% | -3.32% and -2.24% | -2.81% and -0.53% | -2.65% and -0.65% | -2.18% and -0.72%
CC1=C(C(=O)Nc2ccc3[nH]nc(C)c3c2)C(c2ccc(C(F)(F)F)cc2)CC(=O)N1 (stereo not given) | 2.9% | 1.76% | 4.44% | 0.07% | 0.57% | 2.48% | 2.75% | 1.95% | 6.02% | 3.37%
NS(=O)(=O)c1cccc(N/C=C2\C(=O)Nc3ccccc32)c1 | 8.27% | 5.11% | 16.3% | 1.25% | 2.86% | 9.31% | 14.3% | 10.6% | 32.8% | 10.6%
N#Cc1ccc2c(-c3ccnc(NC4CC4)n3)c(-c3ccc(F)cc3)nn2c1 | -1.71% | 0.13% | -1.01% | 0.17% | -2.53% | -1.96% | -0.86% | -0.32% | 0.27% | 1.33%

Structure (SMILES) | inhibition [1] | inhibition [2] | inhibition [3] | inhibition [4] | inhibition [5] | inhibition [6] | inhibition [7] | inhibition [8] | inhibition [9] | inhibition [10]
Fc1ccc(Nc2nccc(-c3c(-c4ccc(C(F)(F)F)cc4)nn4ncccc34)n2)cc1F | 4.6% | 1.73% | 4.42% | -0.48% | 0.05% | 3% | 3.73% | 3.02% | 4.46% | 3.45%
c1cnn2ncc(-c3ccnc(NCCCN4CCOCC4)n3)c2c1 | 6.81% | 3.65% | 3.72% | -0.02% | -0.41% | 0.25% | 1.83% | 2.74% | 3.47% | -0.4%
CS(=O)(=O)Nc1ccc(-c2ccc3c(NC(=O)C4CC4)n[nH]c3c2)cc1 | 3.84% | 3.65% | 3.38% | -0.67% | -0.43% | 1.65% | 1.61% | 4.58% | 7.38% | 2.51%
CNC(=O)c1ncccc1Nc1nc(Nc2cc3c(cc2OC)CCCN3C(=O)CN(C)C)nc2[nH]ccc12 | 5.55% | 4.46% | 8.21% | 0.87% | 5.93% | 3.13% | 4.54% | 3.89% | 11.9% | 4.3%
Fc1cccc(COc2ccc(Nc3ncncc3C#Cc3ccccc3)cc2Cl)c1 | 3.65% | 2.79% | 2.05% | -2.29% | -4.84% | 3.29% | 5.99% | 3.47% | 5.22% | 5.08%
OCCCNc1nccc(-c2c(-c3ccc(F)cc3)nn3cc(C(F)(F)F)ccc23)n1 | 3.74% | 2.44% | 6.94% | 0.82% | 1.44% | -0.5% | -1.18% | 2.3% | 2.83% | -0.68%
FC(F)(F)CNc1nccc(-c2cnn3ncccc23)n1 | -1.03% | 2.87% | 1.95% | -0.09% | -1.75% | 0.28% | 2.9% | 1.64% | 0.78% | 3.66%
COc1ccccc1-c1cc(/C=C2\C(=O)Nc3ncc(Br)cc32)cc(Br)c1O | 5.91% | 4.86% | 7.42% | 0.86% | 1.67% | 2.44% | 3.84% | 4.82% | 6.73% | 0.98%
CN1CCN(Cc2ccc(-c3cc4ncnc(Nc5ccc(OCc6cccc(F)c6)c(Cl)c5)c4s3)o2)CC1 | 5.07% and 4.38% | 1.16% and 3.96% | 3.36% and 5.38% | -0.07% and -1.54% | 2.1% and 1.05% | 8.64% and 3.56% | 7.78% and 8.12% | 9.39% and 5.57% | 28.6% and 26.4% | 9.3% and 6.62%
Cc1cc(O)cc(C)c1/C=C/c1cncc(C(=O)OC(C)(C)C)c1 | 3.26% | 2.39% | 5.41% | 0.08% | 1.35% | 2.4% | 3.47% | 0.86% | 2.31% | 1.5%
COc1cccc(Nc2nccc(-c3cnn4ncccc34)n2)c1 | 13.8% | 6.9% | 35.4% | -0.56% | -1.54% | -2.67% | 3.93% | 1.92% | 11.2% | -0.58%
CS(=O)(=O)CCNCc1ccc(-c2ccc3ncnc(Nc4ccc(OCc5ccccc5)cc4)c3c2)o1 | -1% | 2.72% | 1.68% | 2.07% | -0.36% | -1.5% | 0.28% | 3.41% | 12.9% | 3.08%
Cn1c(-c2nonc2N)nc2cnccc21 | 1.59% | 2.9% | 4.76% | 2.54% | 2.02% | 1.55% | 2.48% | 2.16% | 3.21% | 2.36%
COc1ccc2ncn(-c3cc(O[C@H](C)c4ccccc4C(F)(F)F)c(C(N)=O)s3)c2c1 | 0.95% | -0.5% | 5.44% | 1.4% | 3.11% | 1.46% | 0.47% | -1.28% | -0.25% | -0.67%
COc1cc(N2CCN(C(C)C)CC2)ccc1Nc1nc(Nc2cccc(F)c2C(=O)O)c2cc[nH]c2n1 | 4.14% | 3.26% | 6.33% | -2.13% | -1.74% | 1.97% | 6.1% | 4.99% | 26.3% | 3.88%
